Source: PubChem BioAssay AID1159580 (chemical genetic matrix, 2015)
In all, about 5,500 compounds went through this assay and about 2,000 (36%) were called active. Not shown: some 18% with an inconclusive outcome. No stated cut-off is given here; in the data, active means normalized growth mostly below about 0.91 (no sharp cut-off); inconclusive means no clear call, values can overlap the other calls; inactive means mostly above about 0.92. The list shows a part of the results.

Test: chemical genetic growth profiling, strain panel (AID 1159580);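 further: tested at 20 µM; growth read once vehicle control cultures reached saturation at 30 °C; 1 = growth at the plate median or of vehicle wells; lower values mean less growth of the strain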
Conditions: S. cerevisiae deletion strains, growth OD
[1] = locus YAL013W, strain DEP1, hits give low values
[2] = locus YDR150W, strain NUM1, hits give low values
[3] = locus YMR263W, strain SAP30, hits give low values
[4] = locus YMR307W, strain GAS1, hits give low values
[5] = locus YNL153C, strain GIM3, hits give low values

Measured: normalized growth

O=C(CSc1nnc(-c2ccco2)n1-c1ccc2c(c1)OCCO2)c1cccc(F)c1
inactive: [1] 0.983 | locus YBR229C, strain ROT2, hits give low values 1 | locus YCL061C, strain MRC1, hits give low values 0.997 | locus YDL101C, strain DUN1, hits give low values 0.987 | locus YDL134C, strain PPH21, hits give low values 1 | [2] 1.01 | locus YEL061C, strain CIN8, hits give low values 0.984 | locus YGR078C, strain PAC10, hits give low values 0.988 | locus YGR229C, strain SMI1, hits give low values 1 | locus YHR030C, strain SLT2, hits give low values 0.961 | locus YHR087W, strain rtc3, hits give low values 1 | locus YJL187C, strain SWE1, hits give low values 1.01 | locus YJR043C, strain POL32, hits give low values 0.997 | locus YJR075W, strain HOC1, hits give low values 1.01 | locus YKL190W, strain CNB1, hits give low values 1 | locus YLR039C, strain RIC1, hits give low values 0.916 | locus YLR058C, strain SHM2 (second series), hits give low values 1.01 | locus YLR085C, strain ARP6, hits give low values 0.978 | locus YLR262C, strain YPT6, hits give low values 0.954 | locus YML094W, strain GIM5, hits give low values 0.983 | locus YMR219W, strain ESC1, hits give low values 0.988 | [3] 0.909 | [4] 0.77 | [5] 0.988 | locus YNL298W, strain CLA4 (second series), hits give low values 0.977 | locus YNL322C, strain KRE1, hits give low values 0.989 | locus YNR030W, strain Alg12, hits give low values 0.988 | locus YPL055C, strain LGE1, hits give low values 0.968 | locus YPL241C, strain CIN2, hits give low values 0.994 | locus YPR135W, strain CTF4, hits give low values 0.854

Cn1cnc2c(NC3CCCC3)ncnc21
inactive: [1] 0.992 | locus YAL040C, strain CLN3, hits give low values 0.993 | locus YCL061C, strain MRC1 (second series), hits give low values 1 | [2] 0.999 | locus YDR363W, strain ESC2, hits give low values 1 | locus YER002W, strain NOP16, hits give low values 1.01 | [3] 1 | [4] 0.989 | locus YNL128W, strain TEP1, hits give low values 1 | [5] 1.02 | locus YNL175C, strain NOP13, hits give low values 1.04 | locus YNL197C, strain WHI3, hits give low values 1 | locus YNL224C, strain SQS1, hits give low values 0.997 | locus YOR083W, strain WHI5 (second series), hits give low values 0.984
